# Experimental data published in ChEMBL document CHEMBL4513146, “CO-ADD screening of Karazin Kharkiv National University (Ukraine) compounds”.
# Results with a measured potency or affinity are listed apart.
# Assays:
# Klebsiella pneumoniae = details: Concentration 32 ug.mL-1;; ASSAY_TEST Inhibition of Bacterial Growth; detection method Absorption (OD600); MEDIA CAMHB; plate type 384well; NBS; CORNING #3640; time 18 hr
# Candida albicans = details: Concentration 32 ug.mL-1; ASSAY_TEST Inhibition of Fungal Growth; detection method Absorption (OD530)
# Cryptococcus neoformans = details: Concentration 32 ug.mL-1; ASSAY_TEST Inhibition of Fungal Growth; detection method Resazurin; Absorption (OD600-OD570); plate type 384well; NBS; CORNING #3640
Compound,Inhibition (Klebsiella pneumoniae) [%],Inhibition (Candida albicans) [%],Inhibition (Cryptococcus neoformans) [%]
CCCCc1ccc(NC(=O)CSc2nnc3c4cc(-c5ccc(C)cc5)nn4ccn23)cc1,4.94,0.26,-7.77
O=C(Cn1nc2ccc(-c3ccccc3)nn2c1=O)NC1CCCCC1,16.29,0.48,-16.53
COc1ccc(NC(=O)Cn2nc3ccc(-c4ccc(Cl)cc4)nn3c2=O)cc1OC,8.45,-2.47,-11.98
O=C(CSc1nnc2c3cc(-c4ccc(F)cc4)nn3ccn12)NCc1ccccc1Cl,4.63,14.03,-17.41
CCc1nnc2c(SCC(=O)Nc3ccc(Cl)cc3)nc3ccccc3n12,3.4,9.64,-3.51
O=C(CSc1nnc2c(=O)n(-c3ccc(F)c(F)c3)ccn12)c1c[nH]c2ccccc12,5.97,22.97,-8.04
COc1ccc(-c2cc3c4nnc(SCC(=O)NCc5ccc(C)cc5)n4ccn3n2)cc1,7.85,1.56,-10.46
COc1ccc(NC(=O)c2ccc3nn(CC(=O)Nc4ccccc4C(F)(F)F)c(=O)n3c2)cc1,0.14,5.37,-8.24
Cc1c(Cl)cccc1NC(=O)Cn1nc2c(N3CCOCC3)nc3ccccc3n2c1=O,9.14,0.17,-24
CCOC(=O)c1ccccc1NC(=O)CSc1nc2ccccc2n2c(C(C)C)nnc12,12.78,1.73,-19.92
O=S(=O)(c1ccc2nncn2c1)N(Cc1cccc(F)c1)c1cc(F)cc(F)c1,12.28,4.13,-6.89
COc1ccc(NC(=O)Cn2nc3ccc(SC(C)(C)C)nn3c2=O)cc1Cl,12.99,3.69,-9.98
COc1ccc(CNC(=O)Cn2nc3c(N4CC(C)CC(C)C4)nccn3c2=O)cc1 (stereo not given),-3.24,4.41,-8.27
Cc1cccc(CN(c2ccc(Cl)cc2)S(=O)(=O)c2cccn3c(C)nnc23)c1,9.48,1.95,-9.68
NC(=O)CSc1nnc2c(=O)n(-c3ccccc3)ccn12,15.37,2.06,-20.31
Cc1ccc(CNC(=O)Cn2nc3ccc(SC4CCCCC4)nn3c2=O)cc1,11.36,13.29,-15.57
COc1ccc(OC)c(NC(=O)Cn2nc3c(SCc4ccc(Cl)cc4)nccn3c2=O)c1,1.59,23.62,-18.91
CCCCc1ccc(NC(=O)Cn2nc3c(N4CC(C)CC(C)C4)nccn3c2=O)cc1 (stereo not given),3.89,4.16,-10.16
COc1ccc(N(Cc2ccc(OC)c(F)c2)S(=O)(=O)c2ccc3nncn3c2)cc1,12.76,2.89,0.06
COc1cc(NC(=O)Cn2nc3ccc(SCc4ccc(Cl)cc4)nn3c2=O)cc(OC)c1,1.27,5.86,-31.85

Compound,Inhibition (Klebsiella pneumoniae) [%],Inhibition (Candida albicans) [%],Inhibition (Cryptococcus neoformans) [%]
Cc1nnc2ccc(S(=O)(=O)N(Cc3ccccc3Cl)c3cccc(F)c3)cn12,7.69,4.75,-10.07
CC(=O)c1cccc(NC(=O)Cn2nc3c(N4CCN(c5ccccc5C)CC4)nccn3c2=O)c1,15.26,5.86,-6.16
O=C(Cn1nc2c(Oc3ccccc3)nccn2c1=O)Nc1cc(F)ccc1F,-4.08,-0.69,-9.47
COc1ccc(NC(=O)Cn2nc3ccc(SC(C)(C)C)nn3c2=O)cc1OC,16.54,-0.86,-14.12
CCOc1ccc(C(=O)CSc2nnc3c(=O)n(-c4ccc(F)cc4)ccn23)cc1,4.99,1.29,-6.51
O=C(CSc1nnc2c(=O)n(-c3ccccc3)ccn12)N1CCN(c2ccc(F)cc2)CC1,13.33,-0.45,-26.48
COc1ccc(-c2cc3c4nn(CC(=O)Nc5ccc(C)cc5C)c(=O)n4ccn3n2)cc1,11.47,2.57,-20.53
COc1ccccc1Cn1c(=O)c2sccc2n2c(=O)n(Cc3c(F)cccc3Cl)nc12,8.3,-2.27,-30.55
O=c1c2sccc2n2c(=O)n(Cc3cccc(Cl)c3)nc2n1CCc1ccccc1,11.95,1.58,-33.74
CCc1ccc(NC(=O)Cn2nc3n(Cc4cccs4)c(=O)c4sccc4n3c2=O)cc1,9.1,35.62,-2.93
Cc1nnc2c(=O)n(CC(=O)Nc3ccccc3Cl)c3ccccc3n12,0.78,1.36,-5.67
Cc1ccc(NC(=O)CSc2nnc3ccc(C(=O)Nc4cccc(F)c4)cn23)cc1F,6.03,-0.33,-4.6
O=C(Cn1nc2c3sc(N4CCCC4)nc3ncn2c1=O)Nc1cccc(Br)c1,18.9,3.98,-10.95
C=Cc1ccc(Cn2nc3c(=O)n(-c4cccc(Cl)c4C)ccn3c2=O)cc1,-0.98,-0.15,-8.23
Cc1cccc(Sc2nccn3c(=O)n(CC(=O)N4CCN(c5ccc(F)cc5)CC4)nc23)c1,-8.7,3.19,-30.97
COc1cc(OC)c(NC(=O)Cn2nc3c(Sc4cccc(C)c4)nccn3c2=O)cc1Cl,10.68,47.09,-23.34
Cc1ccccc1CN(c1ccc(C(C)C)cc1)S(=O)(=O)c1cccn2cnnc12,21.6,3.03,-21.28
COC(=O)c1sccc1NC(=O)CSc1nc2ccccc2n2c(C)nnc12,6.24,5.11,-2.05
CCOC(=O)c1cccc(NC(=O)CSc2nc3ccccc3n3c(C(C)C)nnc23)c1,16.4,0.96,-15.16
O=c1n(Cc2nc(-c3ccc(Cl)cc3)no2)nc2ccc(-c3ccccc3)nn12,13.55,2.36,-20.52

Compound,Inhibition (Klebsiella pneumoniae) [%],Inhibition (Candida albicans) [%],Inhibition (Cryptococcus neoformans) [%]
CCc1cccc(NC(=O)Cn2nc3c(SCc4ccc(Cl)cc4)nccn3c2=O)c1,7.77,22.52,-20.82
COc1cc(NC(=O)Cn2nc3n(CCc4ccccc4)c(=O)c4ccccc4n3c2=O)cc(OC)c1,10.27,12,-22.83
Cc1nnc2ccc(S(=O)(=O)N(Cc3cccc(F)c3)c3ccc(Cl)cc3)cn12,10.33,-0.68,-10.1
CCc1nnc2ccc(S(=O)(=O)N(Cc3cccc(OC)c3)c3cccc(F)c3)cn12,10.63,2.06,-7.44
O=c1c2nnc(SCc3ccc(Cl)cc3)n2ccn1-c1ccc(F)c(F)c1,10.1,4.2,-5.11
COc1ccccc1-n1ccn2c(SCc3cccc(F)c3)nnc2c1=O,7.21,2.05,-9.16
Cc1cccc(C)c1NC(=O)Cn1nc2c(N3CCSCC3)nc3ccccc3n2c1=O,7.3,2.93,-23.14
CCOC(=O)c1ccc(NC(=O)Cn2nc3c(SC4CCCCC4)nccn3c2=O)cc1,11.88,-1.98,-30.92
COc1ccc(NC(=O)Cn2nc3c(SCc4ccc(Cl)cc4)nccn3c2=O)cc1OC,3.8,27.48,-20.96
CCOc1ccc(-n2ccn3c(SCC(=O)c4cccc(OC)c4)nnc3c2=O)cc1,9.6,2.55,-9.06
Cc1cc(C)cc(Nc2nc(C)cc3nn(CC(=O)Nc4cc(F)ccc4F)c(=O)n23)c1,17.33,4.37,-7.31
COc1ccccc1Cn1c(=O)c2sccc2n2c(=O)n(Cc3ccccc3)nc12,5.78,-0.06,-28.67
CCc1nnc2c(S(=O)(=O)N(Cc3cccc(F)c3)c3cccc(C)c3)cccn12,4.33,0.97,-1.17
O=c1n(Cc2ccc3c(c2)OCO3)nc2c(S(=O)(=O)N3CCCCC3)cccn12,10.73,3.52,-6.79
Cc1c(Cl)cccc1NC(=O)CSc1nc2ccccc2n2c(C)nnc12,13.43,0.95,-27.73
O=C(CSc1nnc2c(=O)n(-c3ccc(Br)cc3)ccn12)c1c[nH]c2ccccc12,21.01,3.35,-16.54
CCCc1nnc2c(=O)n(CC(=O)Nc3cccc(C(C)=O)c3)c3ccccc3n12,-4.73,6.89,-25.21
O=C(Cn1nc2c(SCc3ccccc3)nccn2c1=O)NCc1ccc(Cl)cc1,-3.05,1.33,-17.24
CC(C)(C)Sc1ccc2nn(CC(=O)Nc3ccccc3C(F)(F)F)c(=O)n2n1,13.7,0.56,-20.81
CC(C)c1ccc(N(Cc2cccc(Cl)c2)S(=O)(=O)c2cccn3cnnc23)cc1,-3.32,3.48,-7.96
